The text below walks through data of PubChem BioAssay (NCI).

Molecules are shown by their SMILES. The panel holds about 83,000 compounds, 20% with a hit somewhere; the sample as a whole holds those more often.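 Single-concentration screen, 48 h exposure, 96-well plates. Endpoint: percent growth. Below 10 = active.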 Unmarked numbers belong to inactive results. Active and inactive are the calls of the source.

This assay deals with IGROV1 ovarian. The assay is described as follows: NCI-60 one-dose screen, 48 h (100 = growth as untreated, 0 = no growth, -100 = all killed). Conditions: 10 µM unless noted. How it is done: Growth inhibition of the IGROV1 human tumor cell line is measured as a screen for anti-cancer activity. Cells are grown in 96 well plates and exposed to the test compound for 48 hours. Compounds are tested at a single concentration, which is 10^-5 M for most compounds. The reported endpoint is percent growth (GI% or GIPRCNT), where numbers from 0 - 100% represent growth inhibition, and numbers from -100% - 0 represent cell death. For example, a value of 40 represents 60% growth inhibition. A value of 0 means no net growth occurred over the course of the experiment. A value of -40 indicates 40% of cells at the beginning of the experiment died by the end of the experiment. A value of -100 means all cells are dead at the end of the experiment.
NCI-60 Human Tumor Cell Lines Screen was performed using the standard one-dose NCI protocol, which is described in more detail at https://dtp.cancer.gov/discovery_development/nci-60/default.htm.
Compounds with GIPRCNT values below 10 were considered active. Activity score was based on GIPRCNT using the following formula: […]
Score is 0 for GIPRCNT values of 100 or above, 50 for GIPRCNT values of 0, and 100 for GIPRCNT values of -100.
Consider `OC1(c2ccccc2)c2ccccc2N(c2ccccc2)c2ccc(Cl)cc21` (stereo not given), for which the growth was -94.5% (active).
As for `COc1ccc(-c2nc3ccc(C)cc3c3c2c(=O)n(C)c(=O)n3C)cc1OC`, the figure is 108%; as for `O=c1cc(CP(=O)(O)O)c2cc(O)c(-c3ccccc3)cc2o1`, 104%.
On to `CCC(C)(C)c1ccc(Nc2ccc(Nc3ccc(C(C)(C)CC)cc3)cc2)cc1`, for which the growth is 95.3%.
For `Cc1cc(=O)oc2cc(Oc3nc(Br)cn4c(Br)cnc34)ccc12`, the growth is 77.4%.
Turning to `N[C@@H]1CCC[C@H]1NCCCCN1C(=O)c2cccc3cc([N+](=O)[O-])cc(c23)C1=O`, the growth was 25.6%.
As for `Cc1nc([P+](c2ccccc2)(c2ccccc2)c2ccccc2)c(N2CCCCC2)o1`, the growth was 32.8%.
As for `O=CCCCOCc1ccccc1`, the figure is 101%.
With `COCCOC(C)C(/C=N/NC(N)=S)=N/NC(N)=S` (stereo not given), the growth is 21.2%.
For `CN(C)CCn1c(=O)c2ccccc2n2nc3ccccc3c12`, the growth is 74.9%.
As for `O=c1oc2ccccc2cc1-c1nn(-c2ccccc2)cc1-c1nn[nH]n1`, the figure is 99.1%; as for `Fc1ccc(/C=C/[C@@H]2C[C@@H](F)CCO2)cc1`, 103%; as for `Cc1cc2oc(/C=C/c3ccccc3)cc(=O)c2c(C)c1Cl`, 109%.
In the case of `COc1cc(OC)c2c(=O)c3c(CC=C(C)C)cc(OC)c(O)c3oc2c1`, the growth was 91.7%.
For the compound `Fc1ccc2[nH]cc(-c3nc(-c4c[nH]c5c(Cl)nccc45)cs3)c2c1`, the growth was 61.7%.
`O=C1/C(=C/c2ccccn2)SC(=S)N1N1CCOCC1`: the growth is 94.1%.
As for `COC1C(O)CC(OC2CC(OC3CC(O[C@@H]4C(=O)c5c(cc6cc(OC7CC(OC8CC(O)C(O)C(C)O8)C(O)C(C)O7)c(C)c(O)c6c5O)CC4[C@H](OC)C(=O)C(C)=O)OC(C)C3O)OC(C)C2O)OC1C` (stereo not given in full), the growth was 13.6%.
Consider `COc1cc(-c2nccc3[nH]c(-c4cccc5[nH]ccc45)nc23)cc(OC)c1OC`, for which the growth is 44.6%.
As for `CC(=O)c1c(Nc2cccc(F)c2)[nH]c2c(Cl)cc(Cl)c(Cl)c2c1=O`, the growth is 17.9%.
For the compound `C=C(C)[C@@H]1CC[C@]2(CO)CC[C@]3(C)[C@H](CC[C@@H]4[C@@](C)(CCCN)[C@H](C(=C)C)CC[C@]43C)[C@@H]12`, the growth is -96.2% (active).
As for `O=C(CSc1nnnn1-c1ccccc1)Nc1ccc(Oc2ccccc2)cc1`, the figure is 61.9%; as for `COc1ccc(-c2nc3c(c(-c4ccc(Cl)cc4)nn3-c3ccccc3)c(-c3ccccc3)c2C#N)cc1`, 111%; as for `N=C(N)c1ccc(OCCSCCOc2ccc(C(=N)N)cc2)cc1`, 93.3%.
For the compound `Nc1c(Br)cc2c(c1Br)Cc1cc([N+](=O)[O-])ccc1-2`, the growth was 135%.
Consider `CCOC(=O)c1c(NC(=O)c2ccccc2)sc2c3c(ccc12)OCN(C)C3`, for which the growth is 18.6%.
For the compound `C=C1C(=O)O[C@H]2[C@H]1CC/C(COC(=O)/C=C\C(=O)NCc1ccc(Cn3c(=O)sn(CCCCl)c3=O)cc1)=C\CC[C@@]1(C)O[C@@H]21`, the growth is 58.6%.
Turning to `CN(C)Cc1cc(C(C)(C)C)cc(Br)c1O`, the growth is 108%.
For `Nc1cccc(-c2ccc(COc3ccc(CC4SC(=O)NC4=O)cc3)cc2)c1` (stereo not given), the growth is 57.5%.
Take `COc1ccc(/C=C2\c3cc(OC)c(OC)c(OC)c3CC[C@@H]2O)cc1F`: the growth is 43%.
For `CC(=O)Nc1sc2c(c1-c1nc3ccccc3s1)CNC2` the value was 13.5%.
As to `O=c1oc2c(cnc3ccccc32)cc1-c1cccc(Cl)c1`, the growth was 106%.
For `Nc1nc(C(=O)N/N=C/c2ccc(F)cc2)nn1-c1ccc(S(N)(=O)=O)cc1` the value was 91.5%.
`CCN(CC)CCCNc1cc(OC)c(OC)c2cccnc12`: the growth is 35.4%.
For `CN(C)CCCn1c2c(c3ccncc3c1=O)C(=O)c1ccccc1-2` the value was 0.297% (active); for `COc1ccc(/C=N/NC(=O)Cn2c(-c3ccc(S(C)(=O)=O)cc3)nc3ccccc32)cc1`, 91.4%; for `CCN(CC)C(=O)C1=C(C)NC(=O)NC1c1ccc2c(c1)OCO2` (stereo not given), 99.6%.
Consider `Cc1cccc(NC(=O)Cn2cc(CN3CCN(c4ccnc5cc(Cl)ccc45)CC3)nn2)c1`, for which the growth is 89.1%.
Regarding `Cc1ccccc1N1CCN(C(=S)c2ccccc2)CC1`, the growth is 57.2%.
Regarding `O=C(Nc1nc(Cl)nc(Nc2ccc(N3CCOCC3=O)cc2)n1)c1ccc(Cl)s1`, the growth is 72.6%.
On to `COC1/C=C/OC2(C)Oc3c(C)c(O)c4c(O)c(c(/C=N/N(c5ccccc5)c5ccccc5)c(O)c4c3C2=O)NC(=O)C(C)=C/C=C/C(C)C(O)C(C)C(O)C(C)C(OC(C)=O)C1C` (stereo not given), for which the growth is 100%.
